IL1B secr inh: qHTS for Inhibitors of Inflammasome Signaling: IL-1-beta AlphaLISA Primary Screen; THP-1 LPS/ATP IL-1B secretion, AlphaLISA, 16 h; active compounds read low; activity change, % at 57.5 µM; 360,000 compounds, 4.7% hits; in the data active means activity change below about -50%; inconclusive means mostly about -30% to -49%; further: on the % scale 0 is the no-effect control and ±100 the full control effect
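Secreted IL-1B measured by AlphaLISA bead assay after 16 h compound exposure of THP-1 cells; compounds (final up to 57.5 uM) added 1 h before LPS (250 ng/mL) and ATP (1.25 mM) stimulation; lower signal means less secretion.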
SW480 rerep: A quantitative high throughput screen for small molecules that induce DNA re-replication in SW480 colon adenocarcinoma cells; SW480 DNA re-replication, Hoechst DNA content imaging, 48 h; 340,000 compounds, 1.8% hits; Potency, µM (highest dose often 46.1 µM), without a hit: at the top dose re-replication activation, actives largely listed as activators; further: potency means the concentration at half of the fitted maximal effect; % of control where 0% means no effect; nearly all actives have a fitted effect of over 55% in size
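SW480 cells exposed to compounds for 48 hr at 37 C, 5% CO2, then Hoechst-stained 40 min. Nuclear DNA content imaged by fluorescence scanning (405 nm excitation, 500-530 nm emission); re-replication scored as increased high-intensity nuclei.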
TDP1 cell noCPT: qHTS for Inhibitors of human tyrosyl-DNA phosphodiesterase 1 (TDP1): qHTS in cells in absence of CPT | Potency, µM (series often up to 46.2 µM), for the others: at the highest dose activity change, negative = growth inhibition, actives largely listed as inhibitors | AID 686978, 2013 | DT40 Tdp1-/- hTDP1 cells, no CPT, ATP luminescence, 48 h | 420,000 compounds, 15% hits; further: potency means the concentration at half of the fitted maximal effect; on the % scale 0 is the no-effect control and ±100 the full control effect; nearly all actives have a fitted effect of over 55% in size
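Compound effects on proliferation are scored in DT40 Tdp1-/-;hTDP1 cells in the absence of CPT. ATP levels (CellTiter-Glo luminescence) are recorded after a ≥48 hr, 37 °C incubation.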
DT40 TDP1 CPT: qHTS for Inhibitors of human tyrosyl-DNA phosphodiesterase 1 (TDP1): qHTS in cells in presence of CPT; chicken DT40 Tdp1-/-;hTDP1 cells + 20 nM CPT, ATP luminescence, 48 h; Potency, µM (highest dose often 46.2 µM), inactives show top-dose activity change, negative = growth inhibition, hits mostly inhibitors; 420,000 compounds, 12% hits; AID 686979, 2013; further: potency means the concentration at half of the fitted maximal effect; on the % scale 0 is the no-effect control and ±100 the full control effect; nearly all actives have a fitted effect of over 55% in size
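Cell growth measured by CellTiter-Glo luminescence after a minimum 48 h, 37 C compound exposure with 20 nM CPT in Tdp1-knockout DT40 cells stably expressing hTDP1, seeded 400/well; qHTS titration format.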
MCF10A rereplic: A quantitative high throughput screen for small molecules that induce DNA re-replication in MCF 10a normal breast cells; 350,000 compounds, 2.9% hits; Potency, µM (top dose mostly 46.1 µM), without a hit: at the highest dose activity, positive = re-replication, usual class: activators; MCF 10A DNA re-replication, Hoechst nuclear intensity, 48 h; further: potency means the concentration at half of the fitted maximal effect; % of control where 0% means no effect; nearly all actives have a fitted effect of over 50% in size
BCR signal inh: qHTS Assay to Find Inhibitors of Chronic Active B-Cell Receptor Signaling; ABC-DLBCL IkBa-CBG/CBR reporter, luminescence ratio, 4 h; 340,000 compounds, 0.05% hits; AID 493014, 2011; Potency, µM (titrated, usually from 46.1 µM), without a hit: top-dose activity change, negative = inhibition, actives largely listed as inhibitors; active means well fitted inhibition curve with a large enough effect in the signal ratio, with a control signal flat, not every such curve was filed as active; inconclusive means small, poorly fitted or top-dose-only effect, or effect the other way, or a change in a side signal; the % refers to the signal ratio;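 further: potency means the concentration at half of the fitted maximal effect; plate controls were basal doxycycline-induced cells for no effect and cells given 10 µM MG132 for full effect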
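TMD8 ABC-DLBCL cells carrying doxycycline-inducible green luciferase fused to IkappaBalpha plus unfused red luciferase were exposed to compounds (up to 46 uM) for 4 hrs at 37C. Activity came from the overlap-corrected green/red luminescence ratio.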
Starred values were filed as active, the others as inactive; ? = inconclusive; . = no result given; ! = not active in a repeat; [ ] = remark or other dose. Rows were chosen to be rich in hits. Some 19% of all compounds tested hit in one or more screens of this group. Unless noted, the call rests on the fitted dose curve; in most records, active means well fitted curve in the direction sought with a large enough effect; inconclusive means small, poorly fitted or top-dose-only effect, or another doubt; inactive means no such curve, though single readings can be large; an effect the other way counts as inactive or inconclusive.

SMILES	IL1B secr inh	SW480 rerep	TDP1 cell noCPT	DT40 TDP1 CPT	MCF10A rereplic	BCR signal inh
Cc1ccccc1N=Cc1cccc(O)c1O	64	6.5µM*	10µM*	?	?	?
O=C(CN1C(=O)c2cccnc2Oc2ccc(Cl)cc21)NCCCc1ccccc1	-8	-29%	?	23µM*	10%	?
CC1CCCCC1NCC(=O)Nc1ccccc1-c1ccccc1 (centres undefined)	-2	-5%	18µM*	?	?	25%
Nc1cc(S(=O)(=O)Nc2ccc(Br)cc2)ccc1Cl	-69*	3%	?	?	2%	?
COc1cc(/C=C/C(=O)NCc2ccccn2)cc(OC)c1OC	-6	-6%	11%	3%	5%	?
CCC(C(=O)NC1CCCC1)N(C(=O)c1snc(C(N)=O)c1N)c1ccc(OC)c(OC)c1 (centres undefined)	-9	-3%	-14%	11%	-2%	9%
COc1ccc(NC(=S)NCc2ccc(F)cc2)cc1	-12	1%	?	-22%	1%	-2%
CCOc1ccc(N=c2scc(-c3ccc(OC)cc3)n2CCO)cc1	?	2%	?	9.2µM*	?	?
CC(O)CNc1nc2c(c(=O)n(C)c(=O)n2C)n1Cc1cccc(Br)c1 (centres undefined)	-30	-1%	14µM*	?	?	?
Cc1ccc(C2(c3ccccc3)NC(=O)N(CC(=O)NCc3ccccc3)C2=O)cc1C (centres undefined)	?	2%	23µM*	?	-2%	-5%
COc1ccc(/C(C)=N/NC(=O)CN(c2ccc(OC)cc2)S(=O)(=O)c2ccccc2)cc1	-8	-7%	-12%	-3%	1%	4%
CCCCn1c(N)c(N(CC(C)C)C(=O)CSCc2cccc(C)c2)c(=O)[nH]c1=O	-12	-1%	11%	23%	11%	-9%
COc1cc(NC(=S)NCCC(c2ccccc2)c2ccccc2)cc(OC)c1	-8	?	18µM*	?	-8%	-1%
COC(=O)C1CCc2c(ccc3c2CCCC3)C1=O (centres undefined)	-13	-7%	-12%	18%	-14%	.
COc1ccc(NC(=O)c2ccccc2NS(C)(=O)=O)cc1OC	0	-1%[9.22 µM]	10µM*	21µM*	-3%	?
Cc1ccccc1OC1(C)CCN(Cc2ccc3ccccc3c2)C1 (centres undefined)	31	.	16µM*	?	.	.
Cn1ncc2c(NNC(=O)Cc3ccccc3)ncnc21	18	-2%	-4%	4%	16%	0%
COc1ccc(C(=O)C2CCCN(C(=O)C3=CCCC3)C2)c(C)c1 (centres undefined)	-8	1%	23µM*	?	1%	-5%
Nc1nn2c(-c3ccccc3)cc(=O)[nH]c2c1N=Nc1ccc(Br)cc1	6	-1%	16µM*	?	?	4%
COc1ccc(CSc2nc3ccncc3n2Cc2nc(-c3ccc(OC)c(OC)c3)oc2C)cc1	.	.	?	26µM*	.	.
O=C(NCc1ccccn1)c1nn(-c2ccccc2Cl)nc1CO	.	.	-1%	-10%	.	.
CCc1cccc(C)c1NC(=O)CN(C)S(=O)(=O)c1ccc(-c2ccc(=O)[nH]n2)s1	0	?	-18%	-5%	-2%	-16%
O=[N+]([O-])c1ccc(Nc2cccc3c2[nH]c2c(-c4ccccc4)nccc23)c([N+](=O)[O-])c1	14	1%	?	?	0%	.
CCN1CCN(c2ccc(S(=O)(=O)N3CCOCC3)cc2NC(=O)c2cc(Cl)nc3ccccc23)CC1	-17	0%	16µM*	?	3%	0%
COCCCNC(=O)c1ccc(S(=O)(=O)c2ccc(Cl)cc2)c(NC(C)=O)c1	2	-12%	15%	4%	-9%	?
SMILES	IL1B secr inh	SW480 rerep	TDP1 cell noCPT	DT40 TDP1 CPT	MCF10A rereplic	BCR signal inh
C1COCCNCCOCCOCCOCCN1	-1	10µM*	-11%	3%	-6%	-2%
O=C(c1cnn(C(=O)CN2CCCC2=O)c1)c1ccccc1O	-2	-1%	-25%	?	-3%	-5%
CC(NC(=O)C(C)N1CCN(Cc2ccccc2)CC1)c1ccccc1 (centres undefined)	9	-2%	0%	-1%	12%	4%
CCc1ccc(C(O)c2ncc(-c3ccc(C)cc3)[nH]2)cc1 (centres undefined)	-23	.	?	?	.	.
CC1CCN(c2oc(/C=C/c3ccc(F)cc3)nc2C#N)CC1	.	.	15µM*	?	.	.
CCOC(=O)C1=C(COC(=O)/C=C/c2ccc(OC)cc2OC)NC(=O)NC1C (centres undefined)	?	2%	15µM*	?	2%	-6%
CCN(CC)S(=O)(=O)c1cc(NC(=O)COc2ccc(C#N)cc2OC)ccc1C	0	.	23µM*	21µM*	5%	0%
COc1ccc(C(=O)N/N=C\c2ccc(OC)c(COc3ccccc3Br)c2)c(OC)c1	-14	135%	?	23µM*	-28%	?
COc1ccc(/C=C/C(=O)Nc2sc3c(c2C(N)=O)CCCC3)cc1	.	.	-17%	5%	.	.
COCCNc1nc(NCc2ccc(NC(C)=O)cc2)c2sc(-c3ccccc3)cc2n1	0	.	4.1µM*	3.3µM*	.	.
O=C(COc1ccc2ccc(=O)oc2c1)Nc1cccc(S(=O)(=O)N2CCCCC2)c1	18	-1%	12µM*	?	4%	-10%
Cc1ccc(-c2nc(N/N=C/c3cccnc3)c3ccccc3n2)cc1	?	2%	18µM*	23µM*	-6%	?
CC(C)(C)c1ccc(-c2cc(C(=O)NNC(=O)Nc3ccccc3)c3ccccc3n2)cc1	-50*	?	21µM*	?	?	15%
